Test results: PubChem BioAssay (NCI)
Several values for one entry are separate records, joined by “and”; a condition that tells them apart may be missing. Identical values can stand only once. Compounds without any hit were thinned out: in the full panel of roughly 83,000, 20% have a hit.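 For each line, cells grew in 96-well plates with the test compound present at a single concentration for 48 hours.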 Activity calls are given as the source filed them. The calls were made as follows: active = growth percent below 10; inactive = the rest.

Assays:
Assay in all cases: NCI-60 one-dose screen, 48 h (100 = growth as untreated, 0 = no growth, -100 = all killed)
Conditions in all cases: 10 µM unless noted
SR leukemia = system: SR leukemia
RPMI-8226 leukemia = system: RPMI-8226 leukemia
OVCAR-8 ovarian = system: OVCAR-8 ovarian
OVCAR-5 ovarian = system: OVCAR-5 ovarian
OVCAR-4 ovarian = system: OVCAR-4 ovarian
SK-OV-3 ovarian = system: SK-OV-3 ovarian
IGROV1 ovarian = system: IGROV1 ovarian
OVCAR-3 ovarian = system: OVCAR-3 ovarian
HS 578T breast = system: HS 578T breast
NCI/ADR-RES ovarian = system: NCI/ADR-RES ovarian
T-47D breast = system: T-47D breast
BT-549 breast = system: BT-549 breast
MDA-MB-435 melanoma = system: MDA-MB-435 melanoma
SW-620 colon = system: SW-620 colon
MCF7 breast = system: MCF7 breast
HCT-116 colon = system: HCT-116 colon
KM12 colon = system: KM12 colon
MDA-MB-468 breast = system: MDA-MB-468 breast
HCC-2998 colon = system: HCC-2998 colon

| Compound | growth (SR leukemia) | growth (RPMI-8226 leukemia) | growth (OVCAR-8 ovarian) | growth (OVCAR-5 ovarian) | growth (OVCAR-4 ovarian) | growth (SK-OV-3 ovarian) | growth (IGROV1 ovarian) | growth (OVCAR-3 ovarian) | growth (HS 578T breast) | growth (NCI/ADR-RES ovarian) | growth (T-47D breast) | growth (BT-549 breast) | growth (MDA-MB-435 melanoma) | growth (SW-620 colon) | growth (MCF7 breast) | growth (HCT-116 colon) | growth (KM12 colon) | growth (MDA-MB-468 breast) | growth (HCC-2998 colon) |
| --- | --- | --- | --- | --- | --- | --- | --- | --- | --- | --- | --- | --- | --- | --- | --- | --- | --- | --- | --- |
| Clc1ccc(Nc2nnc(-c3c[nH]c4ccccc34)o2)cc1 | 49.6% (inactive) | 28.6% (inactive) | 86.1% (inactive) | 101% (inactive) | 78.6% (inactive) | 72.2% (inactive) | 47.3% (inactive) | 102% (inactive) | 82.5% (inactive) | 50.7% (inactive) | 42% (inactive) | 63.7% (inactive) | 25% (inactive) | 86.1% (inactive) | 38.3% (inactive) | 79.5% (inactive) | 36% (inactive) |  |  |
| O=C1C=CC(=CC=C2N(Cc3ccc4ccccc4c3)c3ccccc3N2Cc2ccc3ccccc3c2)C=C1 | 3.48% (active) | -5.25% (active) and -13.4% (active) | 20.2% (inactive) and 24.9% (inactive) | 36.6% (inactive) and 47.2% (inactive) | 37.9% (inactive) and 27.6% (inactive) | 13.4% (inactive) and 46.4% (inactive) | 7.62% (active) and 29.5% (inactive) | 24.2% (inactive) and -1.46% (active) | 52.3% (inactive) and 32.6% (inactive) | 104% (inactive) and 102% (inactive) | 5.78% (active) and 27.5% (inactive) | 9.59% (active) and 29.8% (inactive) | 12.5% (inactive) and 8.75% (active) | 29.1% (inactive) and 19.4% (inactive) | 15.7% (inactive) and 14.1% (inactive) | 10.7% (inactive) and 14.7% (inactive) | 33.8% (inactive) and 11.2% (inactive) | -48.9% (active) and -28.9% (active) |  |
| Cn1cc(-c2cc(N)n3nc(-c4c[nH]c5ccccc45)cc3n2)c2cc(F)ccc21 | 13.1% (inactive) | 0.774% (active) | -43.2% (active) | 34.4% (inactive) | 35.3% (inactive) | 97.9% (inactive) | 21.2% (inactive) | 15.8% (inactive) | 79.5% (inactive) | 19.1% (inactive) | 15.8% (inactive) | 98.3% (inactive) | 14.6% (inactive) | -76.8% (active) | -7.62% (active) | -71.3% (active) | -33.9% (active) | 8.2% (active) |  |
| COc1ccc2[nH]cc(-c3cc4nc(-c5cn(C)c6ncccc56)cc(N)n4n3)c2c1 | -9.65% (active) | -33.4% (active) | -40.6% (active) | -17.6% (active) | -26.4% (active) | 103% (inactive) | -62.5% (active) | -57.6% (active) | -10.3% (active) | -15.6% (active) | 33.3% (inactive) | -8.26% (active) | 52.5% (inactive) | -53.3% (active) | -24.8% (active) | -81.3% (active) | -66.2% (active) | -75.9% (active) |  |
| O=C(Cc1c(-c2cccc([N+](=O)[O-])c2)n(-c2ncnc3c2c(-c2ccccc2)c(-c2ccccc2)n3Cc2ccccc2)[nH]c1=O)c1ccc(Cl)c(Cl)c1 | 59.8% (inactive) | 12.6% (inactive) | 34.3% (inactive) | 66.8% (inactive) | 31.6% (inactive) | 72.2% (inactive) | 33.8% (inactive) | 46.5% (inactive) | 20.2% (inactive) | 51.6% (inactive) | 0.846% (active) | 63.7% (inactive) | 19.9% (inactive) | 56.1% (inactive) | 24.7% (inactive) | 32.3% (inactive) | 24.7% (inactive) | -10.4% (active) | 26.7% (inactive) |
| CS(=O)(=O)Nc1cc(-c2ccc3ncnc(Nc4ccc(OCc5cccnc5)c(Cl)c4)c3c2)cnc1Cl | -60.1% (active) | -2.42% (active) | 8.77% (active) | 12.1% (inactive) | 28.9% (inactive) | -14.9% (active) | -56.8% (active) | -40.7% (active) | -25.3% (active) | 70.5% (inactive) | -39% (active) | -55.6% (active) | -9.37% (active) | 6.78% (active) | -8.39% (active) | -71.6% (active) | 10.8% (inactive) | -81.3% (active) |  |
| Nc1cccc(-n2c(COc3ccc(I)cc3)nc3ccccc32)c1 | 64.7% (inactive) and 101% (inactive) | 68.9% (inactive) and 104% (inactive) | 93.4% (inactive) and 106% (inactive) | 88.6% (inactive) and 105% (inactive) | 66.2% (inactive) and 105% (inactive) | 64.7% (inactive) and 102% (inactive) | 46.8% (inactive) and 107% (inactive) | 87.7% (inactive) and 83.2% (inactive) | 63.2% (inactive) and 110% (inactive) | 74.3% (inactive) and 102% (inactive) | 54.6% (inactive) and 99.2% (inactive) | 92.6% (inactive) and 99.7% (inactive) | 95.9% (inactive) and 99.7% (inactive) | 86.3% (inactive) and 104% (inactive) | 67.9% (inactive) and 98.9% (inactive) | 76% (inactive) and 102% (inactive) | 87.9% (inactive) and 99.6% (inactive) | 72.2% (inactive) and 102% (inactive) | 118% (inactive) and 113% (inactive) |
| CC1=C(C(=O)OCc2ccccc2)C(c2cccc3ccccc23)n2c(nc3ccccc32)N1 (stereo not given) | 19% (inactive) | 15.3% (inactive) | 31.2% (inactive) | 41% (inactive) | 46.7% (inactive) | 25.2% (inactive) | 31.3% (inactive) | -6.62% (active) | 5.52% (active) | -6.92% (active) | 30.2% (inactive) | 25% (inactive) | -45.5% (active) | 23.7% (inactive) | 12.7% (inactive) | 17.7% (inactive) | 19.1% (inactive) | -42.5% (active) | 57% (inactive) |
| COc1ccc(C(=O)/C=C/c2ccc3c(c2)OCCO3)cc1S(N)(=O)=O | 17.6% (inactive) | 59.2% (inactive) | 40.7% (inactive) | 105% (inactive) | 83.3% (inactive) | 99% (inactive) | 63.6% (inactive) | 68.1% (inactive) | 87% (inactive) | 53.1% (inactive) | 53% (inactive) | 65.4% (inactive) | 87.8% (inactive) | 32.3% (inactive) | 23.2% (inactive) | 42.9% (inactive) | 85.8% (inactive) | 80.7% (inactive) |  |
| CCN(C(=O)CN1C(=O)/C(=C/c2ccco2)SC1=S)C1CCS(=O)(=O)C1 (stereo not given) | 87.5% (inactive) | 101% (inactive) | 101% (inactive) | 111% (inactive) | 94.2% (inactive) | 101% (inactive) | 111% (inactive) | 103% (inactive) | 118% (inactive) | 93.6% (inactive) | 78.1% (inactive) | 97% (inactive) | 92.2% (inactive) | 102% (inactive) | 91.8% (inactive) | 98.2% (inactive) | 103% (inactive) | 61% (inactive) |  |
| FC(F)(F)CN1CCN(CCn2c(C(F)(F)F)cc3c(Cl)ncnc32)CC1 | -54.6% (active) | -6.12% (active) | 8.76% (active) | 103% (inactive) | 21.5% (inactive) | 71.4% (inactive) | -80.5% (active) | -47.4% (active) | 47.4% (inactive) | 75.1% (inactive) | 59.3% (inactive) | -27.2% (active) | 38.7% (inactive) | 11.3% (inactive) | 25.3% (inactive) | 1.79% (active) | 70.7% (inactive) | -64% (active) | -96.7% (active) |
| CC[C@@]12CC(C(=O)OC)=C3Nc4cc5c(cc4[C@@]34CCN(C[C@H]3O[C@H]31)[C@@H]24)[C@@H]1[C@H](O5)[C@@H](O)[C@@]2(CC)CC(C(=O)OC)=C3Nc4cc(O)ccc4[C@@]34CCN1[C@@H]24 | -29.6% (active) | -9.59% (active) | 2.33% (active) | -74.7% (active) | -39% (active) | -32.4% (active) | -65.8% (active) | -15.7% (active) | 6.27% (active) | 6.74% (active) | -37.5% (active) | -87.6% (active) | -54.3% (active) | -71.1% (active) | -56.8% (active) | -50.4% (active) | -46.6% (active) | -78.5% (active) |  |
| Nc1cc2ccccc2c(=O)n1NC(=O)c1ccc(Br)cc1 | 72.5% (inactive) | 92.1% (inactive) | 98.6% (inactive) | 97.8% (inactive) | 91% (inactive) | 115% (inactive) | 101% (inactive) | 79.2% (inactive) | 102% (inactive) | 93% (inactive) | 94.8% (inactive) | 136% (inactive) | 103% (inactive) | 98.4% (inactive) | 74.6% (inactive) | 95.1% (inactive) | 92.7% (inactive) | -54.9% (active) | 97.5% (inactive) |
| C=CCSc1nnc(-c2c(C)nc3sccn23)o1 | 101% (inactive) | 86% (inactive) | 98.6% (inactive) | 85.8% (inactive) | 102% (inactive) | 98.6% (inactive) | 95.5% (inactive) | 131% (inactive) | 77.1% (inactive) | 82.7% (inactive) | 79.4% (inactive) | 65.2% (inactive) | 101% (inactive) | 97% (inactive) | 70.8% (inactive) | 94% (inactive) | 101% (inactive) | 5.74% (active) |  |
| O=CNc1cccc(-n2cnc3cc(-c4ccc(O)cc4)ccc32)c1 | 33.8% (inactive) | 24.3% (inactive) | 31.6% (inactive) | 68.7% (inactive) | 65.4% (inactive) | 28.4% (inactive) | 44.3% (inactive) | 26.8% (inactive) | 24.4% (inactive) | 12.1% (inactive) | 37.5% (inactive) | 52.6% (inactive) | 24.1% (inactive) | 46.3% (inactive) | 35% (inactive) | 14.1% (inactive) | 26.4% (inactive) | 19.5% (inactive) | 43.5% (inactive) |
